Compound activity (PubChem BioAssay)
CF NFkB block – inhibitors of PAF-induced NF-kB signaling, primary screen, cell-based, GFP fluorescence, uHTS. KKLEB NF-kB-GFP reporter, GFP fluorescence overnight. inhibition, % at 5 µM. 360,000 tested, 0.86% active. AID 588850, 2011;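 active = at least 50% inhibition at 5 µM, scaled per plate between neutral and stimulator controls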;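 also: PAF is a Pseudomonas aeruginosa culture filtrate used as stimulus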
KKLEB cytotox – cytotoxicity in KKLEB CF airway cells, primary screen, cytotoxicity control for CF NF-kB inhibitor project, cell-based, uHTS, fluorescence assay plates; KKLEB CF airway cells viability, ATPlite luminescence, overnight; stronger effect = lower value; cells stimulated with P. aeruginosa culture filtrate; activity change (cytotoxicity), % at 5 µM; 360,000 tested, 0.36% active;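 active = corrected activity change at or below -50% at 5 µM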
Peg3 prom inh-1 – Peg3 promoter-driven luciferase inhibitors, primary screen, cell-based, HeLa, luciferase luminescence; 360,000 tested, 1.7% active; HeLa PEG-Prom luciferase reporter, overnight; inhibition, % at 20 µM; AID 588405, 2011;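 active = inhibition of at least 50% at 20 µM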
HIF-2a inh – HIF-2a reporter inhibitors, primary screen, luminescence, 786-0 RCC cells; 786-0 RCC cells HIF-2a reporter, luciferase luminescence, overnight; 360,000 tested, 0.72% active; inhibition, % at 18.8 µM;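 active = inhibition of the luminescence signal of 40% or more relative to plate controls, in a single-dose primary screen at 18.75 µM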
Shn3 inh set2 – reduction of Shn3 3'UTR firefly luciferase signal, primary screen, Schnurri-3 inhibitor project, cell-based, Clone20 osteoblasts, set 2 | Clone20 osteoblast Shn3 3'UTR firefly luciferase, 24 h | inhibition, % at 12.5 µM | 360,000 tested, 0.52% active | AID 588674, 2011;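 active = mean inhibition of at least 75% with every replicate also reaching 75%; inconclusive = mean inhibition at least 75% but some replicate below; inactive = mean inhibition below 75%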
MITF TRPM1 inh – inhibitors of MITF-dependent TRPM1 promoter reporter, primary screen, cell-based, SK-MEL-5, single point, luciferase; 330,000 tested, 0.83% active; AID 488899, 2010; SK-MEL-5 TRPM1 promoter luciferase, 24 h; inhibition, % at 12.5 µM;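 active = mean inhibition across replicates of 60% or more, whatever share of single replicates reaches that level; inconclusive = some that reach 60%, reason not given; inactive = mean inhibition across replicates below 60%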
Peg3 prom inh-2 – Peg3 promoter reporter inhibitors, retest, confirmation, cell-based, HeLa, luciferase reporter, single concentration. 1,300 tested, 84% active. AID 602417, 2012. inhibition, % at 20 µM. HeLa PEG-Prom luciferase reporter, luminescence, overnight. shares compounds with Peg3 prom inh-1;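 active = at 20 µM dose, 40% or more inhibition averaged across four replicates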
Hits are given with their value; – = inactive; ? = inconclusive; · = no result given. Shown are actives, neighbours in structure and some others; about 2.7% of the full set was active somewhere.

SMILES | CF NFkB block | KKLEB cytotox | Peg3 prom inh-1 | HIF-2a inh | Shn3 inh set2 | MITF TRPM1 inh | Peg3 prom inh-2
COc1ccc(NC(=O)N(C)[C@H]2C[C@H]3c4[nH]c5ccc(-c6cccc(C)c6)cc5c4CCN3C[C@H]2[C@H](C)O)cc1 | – | – | 92.3 | – | – | · | 53.1
Cc1cc(C)cc(NS(=O)(=O)c2ccc3[nH]cc(C(=O)NCc4ccco4)c(=O)c3c2)c1 | – | – | 55 | – | – | – | 71
O=C(CCc1ccccc1)NC(NC(=S)Nc1ccc(Br)cc1)C(Cl)(Cl)Cl (centres undefined) | – | – | 53.1 | – | – | – | –
O=S(=O)(N[C@H]1C[C@@H](NS(=O)(=O)OCC(Cl)(Cl)Cl)C2CCCCC21)OCC(Cl)(Cl)Cl (some centres undefined) | – | – | 61 | – | – | – | 84
O=C1C=C(O)c2cccc(O)c2C1=O | – | – | – | – | – | – | ·
C=CCc1cccc(/C=N/NC(=O)C(C)Nc2ccc(C)cc2)c1O (centres undefined) | – | – | 55 | – | – | – | 41
CCOc1cccc(/C=N/NC(=S)Nc2cc(S(=O)(=O)N3CCOCC3)ccc2N2CCOCC2)c1O | – | – | 52.7 | – | – | – | 57.0
CCOc1ccc(NS(=O)(=O)c2cccc(C(=O)N(C)Cc3ccco3)c2)cc1 | – | – | – | – | – | – | ·
Cc1ccc(Cn2cc(CN3CC(N4CCSCC4)CS3(=O)=O)nn2)cc1 (centres undefined) | · | · | · | – | · | · | ·
Cc1cc(NC(=O)c2cncc(Br)c2)ccc1NC(=O)c1cc2ccccc2o1 | – | – | 85 | – | – | 65 | –
COc1ccc(-c2cc(C(=O)N(C)Cc3cccc(OC)c3OC)c3ccccc3n2)cc1OC | – | – | 55.1 | – | – | – | 56.2
Nc1nonc1-n1nnc(C(=O)N/N=C/c2cc(Br)ccc2O)c1CNc1ccccc1 | – | – | 56 | – | – | – | 72
O=C1C=CC(=O)N1Cc1ccncc1 | – | – | – | – | – | – | ·
CCCCNC(=O)C1(C)CCN1Cc1cccc2c(OC)cc(C(=O)OCC)cc12 (centres undefined) | – | – | 57.4 | – | – | · | –
O=C(Nc1ccc(N2CCOCC2)c(S(=O)(=O)Nc2ccccc2Cl)c1)c1ccc(F)cc1 | – | – | – | – | – | – | ·
O=S(=O)(/N=C(/Sc1ccccc1)c1ccccc1)c1ccccc1 | – | – | 60 | – | – | ? | 75
CC(=O)c1sc2c(c1OC(=O)c1ccc(Cl)cc1Cl)c(=O)n(-c1ccccc1)c(=S)n2-c1ccccc1 | 54 | – | 80 | – | – | 63 | 59
C/C(=N\Nc1ccc2nncn2n1)c1ccco1 | – | – | – | – | – | – | ·
O=C(NC1CCCCC1)C(c1ccc(O)cc1)N(C(=O)c1cnccn1)c1cccc(F)c1 (centres undefined) | – | – | – | – | – | – | ·
Cc1cc(C(=O)COc2cc(F)ccc2[N+](=O)[O-])c(C)n1C1CC1 | – | – | – | – | – | – | ·
COC(=O)c1c(N)sc(C(=O)NCCc2ccccc2)c1C | – | – | 78.1 | 66.2 | – | 63.1 | 64.8
CCOC(=O)c1cc2c(=O)n3ccccc3nc2n(C(C)C)c1=NC(=O)c1c(-c2c(F)cccc2Cl)noc1C | – | – | 64.5 | – | – | – | 43.0
CCOC(=O)c1c(NC(C)=O)sc2c1CCN(Cc1ccccc1)C2 | – | – | – | – | – | · | ·
Cc1cc(C)c(S(=O)(=O)ON2C(=O)c3ccccc3C2=O)cc1C | – | – | 70 | – | – | – | 41
CCCCn1nnnc1C(c1cc2ccccc2o1)N1CCN(C/C=C/c2ccccc2)CC1 (centres undefined) | – | – | – | – | – | · | ·
SMILES | CF NFkB block | KKLEB cytotox | Peg3 prom inh-1 | HIF-2a inh | Shn3 inh set2 | MITF TRPM1 inh | Peg3 prom inh-2
Cc1nn(C)c(Cl)c1CN1CCC(CO)(CCOc2ccccc2)CC1 | – | – | – | – | – | – | ·
CC(C)(C)c1ccc(CC(=O)N2CCC2(C)C(=O)NS(=O)(=O)c2cccc(F)c2)cc1 (centres undefined) | – | – | – | – | – | · | ·
COc1ccc(C2c3c(ncn(CCCN4CCOCC4)c3=N)Oc3ccc4ccccc4c32)cc1OC (centres undefined) | – | – | 69 | – | – | 80 | 86
CCOc1ccc(-c2ccc(SC)nn2)cc1 | – | -60 | 76 | – | – | 62 | 45
Oc1ccc(C[C@@H](CN2CCC[C@@H]2CN2C(=S)NC[C@@H]2Cc2ccccc2)N2C[C@H](Cc3ccccc3)N(CCc3ccccc3)C2=S)cc1 | – | – | – | – | – | · | ·
N#Cc1cccnc1Oc1ccccc1 | – | – | – | – | – | – | ·
O=C(NNC(=O)c1cccnc1SCc1cccc([N+](=O)[O-])c1)c1ccccn1 | – | – | 54.8 | – | 96.5 | – | 69.8
CCN1CCN(C(c2ccc(C(F)(F)F)cc2)c2ccc3cccnc3c2O)CC1 (centres undefined) | – | – | 55 | 49 | – | 66 | 60
Cc1ncc(CO)c(/C=N/Nc2ccc(C(F)(F)F)cn2)c1O | – | – | 62 | – | – | – | 67
COC(=O)C1=C(CN2CCCc3ccccc32)NC(=O)NC1c1ccc(F)cc1 (centres undefined) | – | – | 81 | 63 | – | 87 | 67
Cc1[nH]n2c(=O)cc(C(C)(C)C)nc2c1-c1ccccc1 | – | – | 54 | – | – | – | 50
O=C(/C=C/c1cccc([N+](=O)[O-])c1)OCC1CCCO1 (centres undefined) | – | – | – | – | – | – | ·
CN=c1scc(-c2ccccc2F)n1/N=C/c1ccc[nH]1 | – | -55.1 | 90.7 | 92.0 | – | 90.3 | 92.1
CCOc1ccc2[nH]c3c(NCCc4ccc(OC)c(OC)c4)ncnc3c2c1 | – | – | 66 | – | – | – | 65
O=C(c1cc(-c2cccs2)nn1-c1ccccc1)N1CCN(S(=O)(=O)c2ccccc2)CC1 | – | – | 57 | – | – | – | 57
C[C@@H]1COC(=O)[C@H](NC(=O)OCC2c3ccccc3-c3ccccc32)C/C=C\C[C@@H](CC(=O)N[C@@H](CO)Cc2ccccc2)C(=O)N1 | – | – | – | – | – | – | ·
